Measurements from PubChem BioAssay (EPA / NIEHS).
Calls of active or inactive are those of the source. How the source made its calls: active means hit-call score of the fitted dose curve at least 0.9, where 1 is the maximum; inactive means score below 0.9.

How the values were obtained:
Settings in all cases: mRNA level, 48 h; actives raise or lower the signal
[1] = read-out: Insulin-like growth factor-binding protein 1 (IGFBP1), IGFBP1 (gene 3484); assay: LTEA_HepaRG_IGFBP1: Life Technologies and Expression Analysis (LTEA) Assay for Insulin-like growth factor-binding protein 1 (IGFBP1) using HepaRG (AID 2283508)
In short: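 HepaRG, 48 h, 8 conc. (max 100 uM, half-log), duplicates, 0.5% DMSO. Readout: TaqMan qRT-PCR, ACTB/GAPDH/POLR2A normalisation. Fit: bidirectional vs DMSO.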

[2] = read-out: Interleukin 6 (IL6), IL6 (gene 3569); assay: LTEA_HepaRG_IL6: Life Technologies and Expression Analysis (LTEA) Assay for Interleukin 6 (IL6) using HepaRG (AID 2283509)
In short: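 HepaRG cells exposed in duplicate for 48 h to eight half-log concentrations, top 100 uM, in 0.5% DMSO serum-free induction medium. mRNA measured by qRT-PCR, normalized to ACTB, GAPDH and POLR2A. Bidirectional fit versus DMSO.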

[3] = read-out: Interleukin 6 Receptor (IL6R), IL6R (gene 3570); assay: LTEA_HepaRG_IL6R: Life Technologies and Expression Analysis (LTEA) Assay for Interleukin 6 Receptor (IL6R) using HepaRG (AID 2283510);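 on AC50: TaqMan qRT-PCR signal normalized to ACTB GAPDH and POLR2A housekeeping genes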
In short: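 Differentiated HepaRG cells, plated 48 h, then exposed in duplicate for 48 h in serum-free induction medium to 8 half-log concentrations (top 100 uM, 0.5% DMSO). IL6R mRNA measured by TaqMan qRT-PCR, normalized to ACTB/GAPDH/POLR2A; bidirectional fit vs DMSO.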

[4] = read-out: Potassium channel subfamily K member 1 (KCNK1), KCNK1 (gene 3775); assay: LTEA_HepaRG_KCNK1: Life Technologies and Expression Analysis (LTEA) Assay for Potassium channel subfamily K member 1 (KCNK1) using HepaRG (AID 2283511)
In short: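 Differentiated HepaRG cells, 48 h exposure in serum-free induction medium with 0.5% DMSO; 8 concentrations, half-log from 100 uM, duplicate. KCNK1 mRNA by qRT-PCR, normalized to ACTB, GAPDH, POLR2A; bidirectional fit vs DMSO.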

[5] = read-out: Keratin 19 (KRT19), KRT19 (gene 3880); assay: LTEA_HepaRG_KRT19: Life Technologies and Expression Analysis (LTEA) Assay for Keratin 19 (KRT19) using HepaRG (AID 2283512)
In short: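 Readout is qRT-PCR of KRT19 mRNA, normalized to ACTB, GAPDH and POLR2A, from HepaRG cells treated 48 h with eight-point half-log dilutions topping at 100 uM. Activity in either direction is scored relative to 0.5% DMSO vehicle.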

[6] = read-out: JUN Transcription Factor, JUN (gene 3725); assay: LTEA_HepaRG_JUN: Life Technologies and Expression Analysis (LTEA) Assay for JUN Transcription Factor using HepaRG (AID 2283513)
In short: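 HepaRG cells, 48 h post-plating, exposed 48 h in serum-free induction medium to 8-point half-log series (top 100 uM, 0.5% DMSO), duplicate; mRNA by qRT-PCR (TaqMan, Fluidigm), normalized to ACTB/GAPDH/POLR2A; bidirectional fit vs DMSO.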

[7] = read-out: Lipase C (LIPC), LIPC (gene 3990); assay: LTEA_HepaRG_LIPC: Life Technologies and Expression Analysis (LTEA) Assay for Lipase C (LIPC) using HepaRG (AID 2283514)
In short: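 HepaRG cells, 48 h after plating, treated in duplicate for 48 h in serum-free induction medium over 8 half-log concentrations from 100 uM, 0.5% DMSO. LIPC mRNA by TaqMan qRT-PCR normalized to ACTB/GAPDH/POLR2A; bidirectional fit versus DMSO.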

[8] = read-out: Lipoprotein lipase (LPL), LPL (gene 4023); assay: LTEA_HepaRG_LPL: Life Technologies and Expression Analysis (LTEA) Assay for Lipoprotein lipase (LPL) using HepaRG (AID 2283515)
In short: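 Differentiated HepaRG cells, plated 48 h, then exposed 48 h in serum-free induction medium to 8 concentrations (top 100 uM, half-log steps) in 0.5% DMSO, duplicate. LPL mRNA measured by qRT-PCR, normalized to ACTB, GAPDH and POLR2A.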

[9] = read-out: MicroRNA 122 (MIR122), gene 406906; assay: LTEA_HepaRG_MIR122: Life Technologies and Expression Analysis (LTEA) Assay for MicroRNA 122 (MIR122) using HepaRG (AID 2283516); further: the transcript read is the microRNA miR-122
In short: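 Differentiated human HepaRG cells in serum-free induction medium exposed 48 h to 8 half-log concentrations from 100 uM in 0.5% DMSO, duplicate. MIR122 quantified by Fluidigm TaqMan qRT-PCR, normalised to ACTB, GAPDH, POLR2A; fold change fitted bidirectionally versus DMSO.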

[10] = read-out: matrix metalloproteinase-10 (MMP10), MMP10 (gene 4319); assay: LTEA_HepaRG_MMP10: Life Technologies and Expression Analysis (LTEA) Assay for matrix metalloproteinase-10 (MMP10) using HepaRG (AID 2283517)
In short: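 Differentiated HepaRG cells in serum-free induction medium exposed 48 h in duplicate to 8-point half-log series up to 100 uM in 0.5% DMSO. mRNA quantified by qRT-PCR, normalised to ACTB, GAPDH, POLR2A; bidirectional fit versus DMSO.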

MYC, MYC (gene 4609) = assay: LTEA_HepaRG_MYC: Life Technologies and Expression Analysis (LTEA) Assay for MYC using HepaRG (AID 2283518)
In short: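 Expression changes were scored by TaqMan qRT-PCR with ACTB, GAPDH and POLR2A normalization. Cultures in serum-free induction medium received duplicate 8-point concentration series, highest 100 uM, for 48 h; DMSO (0.5%) served as baseline.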

[11] = read-out: matrix metalloproteinase-3 (MMP3), MMP3 (gene 4314); assay: LTEA_HepaRG_MMP3: Life Technologies and Expression Analysis (LTEA) Assay for matrix metalloproteinase-3 (MMP3) using HepaRG (AID 2283519)
In short: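 HepaRG cells (~100,000/well) in serum-free induction medium were dosed in duplicate for 48 h with an 8-point half-log series from 100 uM, 0.5% DMSO. MMP3 mRNA was quantified by Fluidigm TaqMan qRT-PCR, normalized to three housekeeping genes.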

[12] = read-out: Paternally Expressed 10 (PEG10), PEG10 (gene 23089); assay: LTEA_HepaRG_PEG10: Life Technologies and Expression Analysis (LTEA) Assay for Paternally Expressed 10 (PEG10) using HepaRG (AID 2283520)
In short: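 Differentiated HepaRG cells exposed 48 h in serum-free induction medium to eight half-log concentrations topping at 100 uM, 0.5% DMSO, in duplicate. PEG10 mRNA quantified by TaqMan qRT-PCR, normalized to ACTB, GAPDH and POLR2A; bidirectional fit versus DMSO.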

[13] = read-out: Nuclear factor NF-kappa-B p105 subunit (Homo sapiens) (UniProt P19838); assay: LTEA_HepaRG_NFKB1: Life Technologies and Expression Analysis (LTEA) Assay for Nuclear Factor Kappa B Subunit 1 (NFKB1) using HepaRG (AID 2283521)
In short: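 HepaRG, 48 h exposure; 8-pt half-log series from 100 uM in 0.5% DMSO; duplicates. Readout: NFKB1 mRNA by qRT-PCR (Fluidigm arrays), housekeeping-normalized. Gain/loss fit vs DMSO baseline.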

[14] = read-out: Protein phosphatase 2A (PPP2R4), PTPA (gene 5524); assay: LTEA_HepaRG_PPP2R4: Life Technologies and Expression Analysis (LTEA) Assay for Protein phosphatase 2A (PPP2R4) using HepaRG (AID 2283522)
In short: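 Differentiated human HepaRG cells in serum-free induction medium were exposed 48 h to 8 concentrations (top 100 µM, half-log steps, duplicate) in 0.5% DMSO. PPP2R4 mRNA was measured by TaqMan qRT-PCR, normalised to ACTB, GAPDH and POLR2A, and fitted bidirectionally versus DMSO.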

[15] = read-out: Phosphatase and tensin (PTEN), PTEN (gene 5728); assay: LTEA_HepaRG_PTEN: Life Technologies and Expression Analysis (LTEA) Assay for Phosphatase and tensin (PTEN) using HepaRG (AID 2283523)
In short: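 HepaRG cells, 48 h after plating, exposed in duplicate for 48 h in serum-free induction medium to 8 half-log concentrations up to 100 uM (0.5% DMSO). PTEN mRNA by qRT-PCR, normalized to ACTB, GAPDH, POLR2A; bidirectional fit versus DMSO.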

[16] = read-out: solute carrier (SLC22A1), SLC22A1 (gene 6580); assay: LTEA_HepaRG_SLC22A1: Life Technologies and Expression Analysis (LTEA) Assay for solute carrier (SLC22A1) using HepaRG (AID 2283524)
In short: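 Differentiated human HepaRG cells in serum-free induction medium, exposed 48 h in duplicate to 8-point half-log series from 100 µM top in 0.5% DMSO. SLC22A1 mRNA by TaqMan qRT-PCR normalized to ACTB, GAPDH, POLR2A; bidirectional fit versus DMSO.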

[17] = read-out: Pyruvate Dehydrogenase Kinase 4 (PDK4), PDK4 (gene 5166); assay: LTEA_HepaRG_PDK4: Life Technologies and Expression Analysis (LTEA) Assay for Pyruvate Dehydrogenase Kinase 4 (PDK4) using HepaRG (AID 2283525)
In short: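 HepaRG cells plated 48 h, then switched to serum-free induction medium and exposed in duplicate for 48 h to 8 half-log concentrations from 100 uM in 0.5% DMSO. PDK4 mRNA measured by qRT-PCR, normalized to ACTB, GAPDH and POLR2A; bidirectional fit versus DMSO.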

[18] = read-out: NAD(P)H dehydrogenase [quinone] 1 (NQO1), NQO1 (gene 1728); assay: LTEA_HepaRG_NQO1: Life Technologies and Expression Analysis (LTEA) Assay for NAD(P)H dehydrogenase [quinone] 1 (NQO1) using HepaRG (AID 2283526)
In short: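 Differentiated human HepaRG cells in serum-free induction medium, dosed in duplicate for 48 h at 8 half-log concentrations up to 100 uM in 0.5% DMSO. NQO1 mRNA by qRT-PCR normalized to ACTB, GAPDH, POLR2A; bidirectional fit versus DMSO baseline.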

[19] = read-out: Nuclear factor erythroid 2-related factor 2 (Homo sapiens) (UniProt Q16236); assay: LTEA_HepaRG_NFE2L2: Life Technologies and Expression Analysis (LTEA) Assay for Nuclear factor erythroid 2-related factor 2 (NFE2L2) Transcription Factor using HepaRG (AID 2283527);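 further: TaqMan qRT-PCR transcript level normalised to ACTB GAPDH and POLR2A housekeeping genes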
In short: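 Differentiated human HepaRG cells, serum-free induction medium, exposed 48 h in duplicate to eight half-log concentrations up to 100 uM in 0.5% DMSO. NFE2L2 mRNA by Fluidigm TaqMan qRT-PCR, normalised to ACTB, GAPDH, POLR2A; bidirectional change versus DMSO.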

Measured: AC50

Nuclear factor NF-kappa-B p105 subunit (Homo sapiens), sequence (P19838 whole entry, looked up): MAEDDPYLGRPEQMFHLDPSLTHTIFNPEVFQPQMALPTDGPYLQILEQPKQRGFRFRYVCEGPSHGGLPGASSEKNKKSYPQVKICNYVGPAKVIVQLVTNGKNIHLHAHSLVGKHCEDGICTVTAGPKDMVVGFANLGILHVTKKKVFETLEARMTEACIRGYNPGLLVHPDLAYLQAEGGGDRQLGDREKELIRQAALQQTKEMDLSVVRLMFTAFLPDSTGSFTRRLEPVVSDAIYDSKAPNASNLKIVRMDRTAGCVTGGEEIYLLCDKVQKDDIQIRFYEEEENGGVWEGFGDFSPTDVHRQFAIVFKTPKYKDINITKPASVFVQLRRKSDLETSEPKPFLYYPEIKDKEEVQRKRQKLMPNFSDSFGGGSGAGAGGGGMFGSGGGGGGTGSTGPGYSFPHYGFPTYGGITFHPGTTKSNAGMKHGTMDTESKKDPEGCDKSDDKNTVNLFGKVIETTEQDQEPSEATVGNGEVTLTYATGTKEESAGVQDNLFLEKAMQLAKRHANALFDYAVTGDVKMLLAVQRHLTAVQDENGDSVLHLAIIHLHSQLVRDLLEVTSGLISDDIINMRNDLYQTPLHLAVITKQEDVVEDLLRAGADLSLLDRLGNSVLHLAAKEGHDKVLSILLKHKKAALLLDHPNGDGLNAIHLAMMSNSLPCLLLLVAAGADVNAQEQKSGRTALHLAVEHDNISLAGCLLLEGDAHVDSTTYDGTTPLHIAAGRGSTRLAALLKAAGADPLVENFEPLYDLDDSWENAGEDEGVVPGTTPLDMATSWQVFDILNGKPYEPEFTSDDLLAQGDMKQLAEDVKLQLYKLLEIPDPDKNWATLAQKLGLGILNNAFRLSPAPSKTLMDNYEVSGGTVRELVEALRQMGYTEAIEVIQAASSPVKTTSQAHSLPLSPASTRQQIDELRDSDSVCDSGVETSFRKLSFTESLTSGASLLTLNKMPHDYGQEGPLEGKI
Nuclear factor erythroid 2-related factor 2 (Homo sapiens), sequence (Q16236 whole entry, looked up): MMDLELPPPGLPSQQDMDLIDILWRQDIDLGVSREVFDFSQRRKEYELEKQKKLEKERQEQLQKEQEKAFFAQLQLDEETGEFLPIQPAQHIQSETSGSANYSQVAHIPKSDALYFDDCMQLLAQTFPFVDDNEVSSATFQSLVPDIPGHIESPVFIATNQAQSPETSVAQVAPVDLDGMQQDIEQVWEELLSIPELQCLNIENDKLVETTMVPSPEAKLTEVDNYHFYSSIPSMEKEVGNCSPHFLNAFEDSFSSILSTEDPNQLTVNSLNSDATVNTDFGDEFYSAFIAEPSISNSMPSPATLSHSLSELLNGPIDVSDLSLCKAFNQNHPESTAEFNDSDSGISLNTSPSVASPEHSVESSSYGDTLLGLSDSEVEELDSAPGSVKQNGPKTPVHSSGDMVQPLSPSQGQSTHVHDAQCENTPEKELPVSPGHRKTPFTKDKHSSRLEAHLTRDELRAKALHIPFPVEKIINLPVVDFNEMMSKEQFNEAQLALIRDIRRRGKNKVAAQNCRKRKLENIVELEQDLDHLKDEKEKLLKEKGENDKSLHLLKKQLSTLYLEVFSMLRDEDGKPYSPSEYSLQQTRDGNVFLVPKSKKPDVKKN

NCC1(Cc2noc(=O)[nH]2)CCCCC1
inactive: all assays above

CCCCCCCCCCCC(=O)OC
not listed: [9] | [18]
inactive: all other assays above

C=CCOC(=O)c1ccccc1C(=O)OCC=C
not listed: [1] | [19]
inactive: all other assays above

Cc1oc(-c2ccccc2)nc1CCOc1cccc2c1ccn2CCC(=O)O
active: [2] 82 µM | [3] 77.6 µM | [5] 88.5 µM | [7] 79.2 µM | [8] 0.0309 µM | [9] 90.1 µM | [10] 82.1 µM | MYC, MYC (gene 4609) 81.9 µM | [16] 79.6 µM | [17] 1.1 µM
inactive: [4] | [6] | [11] | [12] | [13] | [14] | [15]

CCOC(=O)C(C)(C)Oc1ccc(Cl)cc1
active: [17] 24.6 µM
not listed: [1] | [18] | [19]
inactive: all other assays above

CN1CCN(Cc2cc(-c3ccc4[nH]c(=O)oc4c3)co2)[C@@H](c2ccc(F)cc2)C1
active: [2] 50 µM | [5] 23.9 µM | [12] 82.7 µM | [16] 50 µM | [17] 88.5 µM
not listed: [9]
inactive: all other assays above

CCCCCCC(=O)OCC
not listed: [1] | [19]
inactive: all other assays above

Cc1ccc(C)c(C)c1
not listed: [9] | [19]
inactive: all other assays above

Cc1ccc2ncccc2c1
not listed: [1] | [19]
inactive: all other assays above

Nc1nc(N)c2nc(CNc3ccc(C(=O)N[C@@H](CCC(=O)O)C(=O)O)cc3)cnc2n1
active: [1] 0.0937 µM | [17] 0.0967 µM
not listed: [9] | [18]
inactive: all other assays above

Cc1ccccc1Cl
not listed: [9] | [13] | [18]
inactive: all other assays above

CC1=C(/C=C/C(C)=C/C=C/C(C)=C/CO)C(C)(C)CCC1
active: [11] 23.1 µM | [16] 10.4 µM | [18] 52.2 µM
not listed: [1]
inactive: all other assays above

CNCc1cc(F)ccc1Oc1ccc(Cl)c(Cl)c1
active: [1] 73.5 µM | [2] 95.4 µM | [6] 80.5 µM | [10] 91.2 µM | MYC, MYC (gene 4609) 78.9 µM | [11] 50 µM | [12] 0.689 µM | [13] 86.3 µM | [14] 50 µM | [16] 86.5 µM
inactive: [3] | [5] | [7] | [8] | [15] | [17] | [18] | [19]

Oc1ccc2ccccc2c1N=Nc1ccccc1
active: [1] 5.48 µM | [3] 15.7 µM | [5] 3.66 µM | [7] 11.8 µM | [8] 1.7 µM | MYC, MYC (gene 4609) 6.08 µM | [12] 19 µM | [16] 10.5 µM | [17] 4.28 µM
inactive: [2] | [4] | [6] | [10] | [11] | [13] | [14] | [15] | [18]
